GLP-1R inv ag: qHTS of GLP-1 Receptor Inverse Agonists (Inhibition Mode); Glucagon-like peptide 1 receptor (Homo sapiens), P43220; HEK293 GLP-1R CRE-luciferase, luminescence, 24 h; GLP-1R form is constitutively active; Potency, µM (highest dose often 38.3 µM), for the others: at the highest dose activity change, negative = inhibition, usual class: inhibitors; 410,000 tested, 1.6% active; AID 624417, 2012; note: potency is the fitted concentration of half-maximal effect; % is set by controls: 0 for no effect and ±100 for the full control effect; nearly all actives have a fitted effect of over 55% in size
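Readout was luciferase luminescence, measured 12 min after detection reagent at room temperature. Beforehand, GLP-1R reporter HEK293 cells had sat 12 h, then received compounds for 24 hr at 37 deg C.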
DRD3 antagonist: qHTS of D3 Dopamine Receptor Antagonist: qHTS; max response, negative = inhibition, %; D3R cells, DiscoveRx beta-arrestin luminescence, antagonist mode; active compounds read low; 360,000 tested, 2.5% active; in the data active = max response below about -50%; inconclusive = no clear call, values can overlap the other calls; note: % is set by controls: 0 for no effect and ±100 for the full control effect
Target sequence (P35462 whole entry, looked up): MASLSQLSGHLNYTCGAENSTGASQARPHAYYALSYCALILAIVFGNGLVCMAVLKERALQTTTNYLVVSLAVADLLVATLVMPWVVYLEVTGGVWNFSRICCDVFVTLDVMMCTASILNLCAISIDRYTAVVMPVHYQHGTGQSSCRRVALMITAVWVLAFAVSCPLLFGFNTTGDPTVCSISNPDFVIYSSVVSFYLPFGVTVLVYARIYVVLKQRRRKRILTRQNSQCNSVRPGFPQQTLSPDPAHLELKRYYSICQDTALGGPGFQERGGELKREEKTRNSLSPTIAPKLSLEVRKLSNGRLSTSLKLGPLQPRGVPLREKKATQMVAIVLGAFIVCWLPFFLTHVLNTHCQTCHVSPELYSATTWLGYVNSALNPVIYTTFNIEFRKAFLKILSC
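Cells expressing the human receptor were seeded at 1500 cells/well, incubated overnight at 37 degrees C in 5% CO2, then exposed to library compounds with dopamine controls for 90 minutes at 37 degrees C before luminescent detection.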
D3 ag: qHTS of D3 Dopamine Receptor Agonist: qHTS; D3R DiscoveRx beta-arrestin cells, luminescence, 90 min; max activation, %; 410,000 tested, 0.58% active; AID 652048, 2013; D(3) dopamine receptor (Homo sapiens), P35462; in the data active = max activation above about 30%; note: 0% is about no effect
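Cells at 1500/well, incubated overnight, then treated with pinned compounds (dopamine as control) for 90 min at 37 degrees C. DiscoveRx reagent added for 30 - 60 minutes at room temperature; luminescence read.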
ClpP mod: qHTS Assay for Activators of ClpP | purified B. subtilis ClpP, FRET peptide cleavage, 20 min | Potency, µM (top dose mostly 57.5 µM), for the others: at the top dose activity change, negative = active | 340,000 tested, 1.9% active | AID 651965, 2013; active = well fitted falling curve with a large enough effect; inconclusive = small, poorly fitted or top-dose-only effect; inactive = no such curve, though single readings can be large or run the other way; note: potency is the fitted concentration of half-maximal effect; the source files actives as falling curves though it sought activators and does not explain the sign; nearly all actives have a fitted effect of over 65% in size
Target sequence (P80244 whole entry, looked up): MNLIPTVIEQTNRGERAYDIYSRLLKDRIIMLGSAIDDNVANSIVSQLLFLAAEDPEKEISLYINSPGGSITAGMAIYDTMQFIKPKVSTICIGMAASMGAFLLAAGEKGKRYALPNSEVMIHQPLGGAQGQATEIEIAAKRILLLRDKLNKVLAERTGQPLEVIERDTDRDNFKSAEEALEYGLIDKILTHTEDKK
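ClpP 10 microg/mL final, pH 8 Tris/KCl buffer with BSA, glycerol, Tween-20; compound pinned in; FRET-FV substrate; RT 20 min; Ex320/Em430; ΔFRET vs ADEP 5.8 microM, DMSO, no enzyme.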
HEK293 tox: qHTS of GLP-1 Receptor Inverse Agonists: Cytotox Screen; Potency, µM (titrated, usually from 38.3 µM), for the others: top-dose activity change, negative = inhibition, most hits filed as inhibitors; HEK293 cAMP-luciferase reporter cells, luminescence, 24 h; 410,000 tested, 0.13% active;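 note: loss of luciferase light is scored as toxicity; potency is the fitted concentration of half-maximal effect; % is set by controls: 0 for no effect and ±100 for the full control effect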
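Step one: seed cells (200 cells/uL, DMEM with 10% Nu serum, 1% pen-strep). Step two: 12-hour incubation at 37 deg C. Step three: pin 23 nL compound, incubate 24 hr. Step four: add luciferase reagent, read luminescence 12 min later.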
GLP-1R agonist: qHTS of GLP-1 Receptor Agonists | Potency, µM (highest dose often 45.6 µM), without a hit: at the highest dose activation, actives largely listed as activators | 380,000 tested, 0.007% active | Glucagon-like peptide 1 receptor (Homo sapiens), P43220 | HEK293 GLP-1R CRE-luciferase, luminescence, 4-6 h; cells express a hypersensitive GLP-1R form; note: potency is the fitted concentration of half-maximal effect; % of control where 0% means no effect
* marks the source's active call; other numbers are inactive results; [ ] = remark or other dose. Most compounds without a hit are left out; they make up all but 5.7% or so of the library. Unless noted, calls come from the whole dose curve; as a rule, active = well fitted curve in the direction sought with a large enough effect; inconclusive = small, poorly fitted or top-dose-only effect, or another doubt; inactive = no such curve, though single readings can be large; an effect the other way counts as inactive or inconclusive.

How did CC1c2ccsc2CCN1S(=O)(=O)c1ccccc1 (stereo not drawn) do in these assays?
GLP-1R inv ag: inconclusive; DRD3 antagonist: 5; D3 ag: -8; HEK293 tox: 3%; GLP-1R agonist: 4%

Results for COc1ccc(C(=O)CCN2CCCCCC2)cc1 ?
GLP-1R inv ag: 2%; DRD3 antagonist: -54*; D3 ag: -57; ClpP mod: 1%; HEK293 tox: 1%; GLP-1R agonist: -21%

Results for O=C(CSc1nc2c([nH]c3ccccc32)c(=O)n1-c1ccccc1)NCc1ccc(F)cc1 ?
GLP-1R inv ag: 5%; D3 ag: -11; ClpP mod: -10%; HEK293 tox: -8%

How did COc1cccc(NC(=O)Nc2nc(-c3ccc(OC)c(OC)c3)cs2)c1 do in these assays?
GLP-1R inv ag: inconclusive; DRD3 antagonist: 118; D3 ag: 49*; ClpP mod: -1%; HEK293 tox: inconclusive; GLP-1R agonist: -6%

Results for CCOc1cc2ccccc2cc1C(=O)OCC(=O)Nc1ccc(Br)cc1 ?
ClpP mod: 4%

What do the screens show for `COc1ccc(S(=O)(=O)N2CCCCCC2)cc1NC(=O)Cc1cccc(C(F)(F)F)c1`?
GLP-1R inv ag: 10µM*; DRD3 antagonist: 57; D3 ag: -3; ClpP mod: 2%; HEK293 tox: 5%; GLP-1R agonist: 8%

What do the screens show for `CC(C)NC(=O)C1CCC(Cn2c(=O)c3sccc3n(CC(=O)Nc3ccccc3)c2=O)CC1` (stereo not drawn)?
GLP-1R inv ag: 9%; D3 ag: 4; ClpP mod: -9%; HEK293 tox: 3%

How did CCOC(=O)C1=C(c2ccccc2)N=c2s/c(=C\c3ccc(O)cc3)c(=O)n2C1c1cccs1 (stereo not drawn) do in these assays?
GLP-1R inv ag: -24%; DRD3 antagonist: -57*; D3 ag: -3; ClpP mod: -2%; HEK293 tox: -11%; GLP-1R agonist: -10%

What do the screens show for `CN1CCN(C(c2ccccc2)c2ccccc2)CC1`?
GLP-1R inv ag: inconclusive; DRD3 antagonist: -80*; D3 ag: 0; ClpP mod: -3%; HEK293 tox: 4%; GLP-1R agonist: -5%

What do the screens show for `COc1ccc(OCC(=O)Nc2ccc(N3CCN(C(=O)c4ccco4)CC3)cc2)cc1`?
GLP-1R inv ag: 0%[7.66 µM]; DRD3 antagonist: 3; D3 ag: 5; ClpP mod: -3%; HEK293 tox: 2%[7.66 µM]; GLP-1R agonist: 3%

What do the screens show for `Cc1ccn2c(NC3CCCCC3)c(-c3cccc(-c4cccc(Cl)c4)c3)nc2c1`?
GLP-1R inv ag: 4µM*; DRD3 antagonist: 73; D3 ag: -3; ClpP mod: 4%; HEK293 tox: inconclusive; GLP-1R agonist: -4%

Results for Cc1cccc(OCCCC(=O)N2CCCCCC2)c1C ?
GLP-1R inv ag: 8.9µM*; DRD3 antagonist: 0; D3 ag: 0; ClpP mod: 1%; HEK293 tox: 0%; GLP-1R agonist: 21%

How did COC(=O)c1[nH]c2cc(C)ccc2c1NC(=O)CN1CCc2cc(OC)c(OC)cc2C1 do in these assays?
GLP-1R inv ag: -4%; DRD3 antagonist: -67*; D3 ag: -17; ClpP mod: inconclusive; HEK293 tox: 1%; GLP-1R agonist: 15%

How did CC(C)(C)NCC(O)CSc1nc(-c2ccc(C(N)=O)s2)cs1 (stereo not drawn) do in these assays?
D3 ag: 2

What do the screens show for `CCc1ccccc1Nc1cc(C(=O)NC2CCC(C)CC2)c2ccccc2n1` (stereo not drawn)?
GLP-1R inv ag: inconclusive; D3 ag: -7; ClpP mod: 205%; HEK293 tox: -7%

How did CN(C)CCNC(=O)c1ccc(Cn2c(SCc3ccc(F)cc3)nc3cccnc32)cc1 do in these assays?
GLP-1R inv ag: -21%; D3 ag: -7; ClpP mod: 4%; HEK293 tox: -11%

What do the screens show for `CN(C)C(=O)c1cccc(-c2cc(NC=O)c3ncc(-c4ccc(F)cc4)n3c2)c1`?
GLP-1R inv ag: -4%; DRD3 antagonist: 0; D3 ag: -9; ClpP mod: inconclusive; HEK293 tox: -10%; GLP-1R agonist: 12%

How did Cc1cccc(NC(=O)c2nc[nH]c2C(=O)NCc2ccccc2)c1 do in these assays?
GLP-1R inv ag: -9%; DRD3 antagonist: -9; D3 ag: -10; ClpP mod: 17%; HEK293 tox: 2%; GLP-1R agonist: 0%

What do the screens show for `Cc1ccc(S(=O)(=O)N2C[C@@H](C)[C@]3(C2)[C@H](O)[C@H](OC(=O)NCc2ccccc2F)C[C@H]2C(=O)N(c4ccccc4)C(=O)[C@H]23)cc1`?
GLP-1R inv ag: inconclusive; DRD3 antagonist: 15; D3 ag: 3; ClpP mod: 0%; HEK293 tox: 24%; GLP-1R agonist: 0%

Results for COc1cc(/C=N/NC(=O)c2nnn(-c3nonc3N)c2C(C)C)ccc1OCc1ccc(F)cc1 ?
GLP-1R inv ag: inconclusive; DRD3 antagonist: 74; D3 ag: 57*; HEK293 tox: -5%; GLP-1R agonist: 0%

How did O=C(NCCN1CCc2ccccc2C1)C1CCN(S(=O)(=O)N2CCCCC2)CC1 do in these assays?
GLP-1R inv ag: -11%; DRD3 antagonist: -66*; D3 ag: -29; ClpP mod: -9%; HEK293 tox: 1%; GLP-1R agonist: 6%

How did CC(=O)Oc1ccc2ccccc2c1C(NC(=O)C(C)C)c1cccc([N+](=O)[O-])c1 (stereo not drawn) do in these assays?
GLP-1R inv ag: inconclusive; DRD3 antagonist: -20; D3 ag: -2; ClpP mod: -1%; HEK293 tox: -17%; GLP-1R agonist: -1%

What do the screens show for `CCCN=C(Nc1ccc(Cl)cc1)c1cccnc1`?
GLP-1R inv ag: 0%; DRD3 antagonist: 19; D3 ag: 10; ClpP mod: 0%; HEK293 tox: -25%; GLP-1R agonist: -10%

What do the screens show for `Cc1cccc(Cn2c(C(=O)OC(C)C)cc3c2ccn3C)c1`?
GLP-1R inv ag: 5µM*; DRD3 antagonist: -7; D3 ag: 6; ClpP mod: -16%; HEK293 tox: 3%; GLP-1R agonist: 0%

How did COc1ccc(-n2ncc(C(=O)NCCCN3CCCCC3)c2C2CCN(C(=O)OC(C)(C)C)CC2)cc1 do in these assays?
GLP-1R inv ag: -19%; D3 ag: 2; ClpP mod: 1%; HEK293 tox: 3%

Compound activity from PubChem.
